{
  "source": "the supplement of paper PMC8728848",
  "assay_in_all_cases": "glycan array binding signal (z-score within array); higher = stronger binding",
  "key": {"[1]": {"tested_on": "Fuc(a1-2)[GalNAc(a1-3)]Gal(b1-4)[Fuc(a1-3)]GlcNAc", "details": "glycan notation: IUPAC condensed, linker removed", "outline": "(§1)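 Glycan array binding is given as a within-array Z-score, which can be read as non-binding when negative. The arrays, 3228 of them, came from the Consortium for Functional Glycomics database and were retained only where the protein sequence was available. Z-scores were averaged across arrays of the same protein sequence at different concentrations or buffers and across linkers.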"}, "[2]": {"tested_on": "Fuc(a1-2)[GalNAc(b1-3)]Gal", "details": "glycan notation: IUPAC condensed, linker removed", "outline": "as §1"}, "[3]": {"tested_on": "Fuc(a1-2)[GalNAc(a1-3)]Gal", "details": "glycan notation: IUPAC condensed, linker removed", "outline": "as §1"}, "[4]": {"tested_on": "Fuc(a1-2)[GalNAc(a1-3)]Gal(b1-4)GlcNAc", "details": "glycan notation: IUPAC condensed, linker removed", "outline": "as §1"}, "[5]": {"tested_on": "Fuc(a1-3)[Gal(b1-4)]GlcNAc(b1-2)Man", "details": "glycan notation: IUPAC condensed, linker removed; mutation: R125K", "outline": "as §1"}, "[6]": {"tested_on": "Fuc(a1-2)[GalNAc(a1-3)]Gal(b1-4)[Fuc(a1-3)]GlcNAc(b1-3)GalNAc", "details": "glycan notation: IUPAC condensed, linker removed", "outline": "as §1"}, "[7]": {"tested_on": "Fuc(a1-3)[Gal(b1-4)]GlcNAc(b1-2)Man(a1-6)[Gal(b1-4)GlcNAc(b1-2)Man(a1-3)]Man(b1-4)GlcNAc(b1-4)GlcNAc", "details": "glycan notation: IUPAC condensed, linker removed", "outline": "as §1"}, "[8]": {"tested_on": "Fuc(a1-3)[Gal(b1-4)]Glc6S", "details": "glycan notation: IUPAC condensed, linker removed", "outline": "as §1"}, "[9]": {"tested_on": "Fuc(a1-2)[GalNAc(a1-4)]Gal(b1-4)GlcNAc", "details": "glycan notation: IUPAC condensed, linker removed", "outline": "as §1"}, "[10]": {"tested_on": "Fuc(a1-2)[GalNAc(a1-3)]Gal(b1-4)Glc", "details": "glycan notation: IUPAC condensed, linker removed", "outline": "as §1"}},
  "note": "Shown is part of a subset that was picked to be rich in the strongest signals.",
  "data": [
    {"substance": "Aggrecan (Rattus norvegicus), NP_071526", "values": [
      {"measurement": "glycan array binding signal (z-score)", "setting": "[1]", "value": 0.401},
      {"measurement": "glycan array binding signal (z-score)", "setting": "[2]", "value": 17.3}
    ]},
    {"substance": "MpAFP RI GFP (Marinomonas primoryensis)", "values": [
      {"measurement": "glycan array binding signal (z-score)", "setting": "[3]", "value": -0.389}
    ]},
    {"substance": "Siglec-8 (Homo sapiens), Q9NYZ4", "values": [
      {"measurement": "glycan array binding signal (z-score)", "setting": "[4]; mutation: R125K", "value": -0.376},
      {"measurement": "glycan array binding signal (z-score)", "setting": "[5]", "value": -0.3}
    ]},
    {"substance": "PILRb (Mus musculus), Q2YSF2", "values": [
      {"measurement": "glycan array binding signal (z-score)", "setting": "[6]", "value": 11.4},
      {"measurement": "glycan array binding signal (z-score)", "setting": "[1]", "value": 2.67},
      {"measurement": "glycan array binding signal (z-score)", "setting": "[7]", "value": -0.477}
    ]},
    {"substance": "Neurocan (Homo sapiens), O14594", "values": [
      {"measurement": "glycan array binding signal (z-score)", "setting": "[3]", "value": -0.021}
    ]},
    {"substance": "6RG (Lolium perenne), B9U140", "values": [
      {"measurement": "glycan array binding signal (z-score)", "setting": "[4]", "value": -0.075}
    ]},
    {"substance": "CHI3L1 (Homo sapiens), P36222", "values": [
      {"measurement": "glycan array binding signal (z-score)", "setting": "[2]", "value": 0.059},
      {"measurement": "glycan array binding signal (z-score)", "setting": "[8]", "value": -0.082}
    ]},
    {"substance": "Avaren (Actinomycete K97)", "values": [
      {"measurement": "glycan array binding signal (z-score)", "setting": "[9]", "value": -0.123}
    ]},
    {"substance": "wLAT-1A (Homo sapiens), Q01650", "values": [
      {"measurement": "glycan array binding signal (z-score)", "setting": "[10]", "value": 0.692}
    ]},
    {"substance": "6RG (Lolium perenne)", "values": [
      {"measurement": "glycan array binding signal (z-score)", "setting": "[9]", "value": -0.148},
      {"measurement": "glycan array binding signal (z-score)", "setting": "[7]", "value": -0.247}
    ]}
  ]
}
